Assay results as given in PubChem BioAssay (NCI).
About 83,000 compounds went through this panel and 20% of them were active in at least one assay; those are over-represented in the sample as a whole.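 Growth was measured after 48 h exposure to one concentration of compound in 96-well plates. Values under 10 count as active.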 The source made the active and inactive calls.

What was measured:
Experiment in all cases: NCI-60 one-dose screen, 48 h (100 = growth as untreated, 0 = no growth, -100 = all killed)
Settings in all cases: 10 µM unless noted
SR leukemia = tested on: SR leukemia
RPMI-8226 leukemia = tested on: RPMI-8226 leukemia
OVCAR-8 ovarian = tested on: OVCAR-8 ovarian
OVCAR-5 ovarian = tested on: OVCAR-5 ovarian
OVCAR-4 ovarian = tested on: OVCAR-4 ovarian
SK-OV-3 ovarian = tested on: SK-OV-3 ovarian
IGROV1 ovarian = tested on: IGROV1 ovarian
OVCAR-3 ovarian = tested on: OVCAR-3 ovarian
HS 578T breast = tested on: HS 578T breast
NCI/ADR-RES ovarian = tested on: NCI/ADR-RES ovarian
T-47D breast = tested on: T-47D breast
BT-549 breast = tested on: BT-549 breast
MDA-MB-435 melanoma = tested on: MDA-MB-435 melanoma
SW-620 colon = tested on: SW-620 colon
MCF7 breast = tested on: MCF7 breast
HCT-116 colon = tested on: HCT-116 colon
HCC-2998 colon = tested on: HCC-2998 colon
KM12 colon = tested on: KM12 colon

Measured: growth

Cc1ccc(S(=O)(=O)Nn2c3c(cc(-c4nc5ccccc5s4)c2=O)CCCCCC3)cc1
inactive: SR leukemia 97.8% | RPMI-8226 leukemia 97.8% | OVCAR-8 ovarian 92.3% | OVCAR-5 ovarian 105% | OVCAR-4 ovarian 98.5% | SK-OV-3 ovarian 104% | IGROV1 ovarian 95.3% | OVCAR-3 ovarian 102% | HS 578T breast 91.7% | NCI/ADR-RES ovarian 95.8% | T-47D breast 96.4% | BT-549 breast 109% | MDA-MB-435 melanoma 103% | SW-620 colon 99.6% | MCF7 breast 91.3% | HCT-116 colon 98% | HCC-2998 colon 115% | KM12 colon 101%

Cn1c(N2NC(=O)C(N=Nc3ccc(S(N)(=O)=O)cc3)C2=O)nc(-c2ccco2)c(C#N)c1=O (stereo unspecified)
inactive: OVCAR-8 ovarian 90.2% | OVCAR-5 ovarian 115% | OVCAR-4 ovarian 59.2% | SK-OV-3 ovarian 102% | IGROV1 ovarian 30.7% | OVCAR-3 ovarian 72.7% | HS 578T breast 104% | NCI/ADR-RES ovarian 93% | T-47D breast 72.2% | BT-549 breast 109% | MDA-MB-435 melanoma 119% | SW-620 colon 51.9% | MCF7 breast 68% | HCT-116 colon 76.4% | HCC-2998 colon 51.1% | KM12 colon 85.5%
active: SR leukemia 1.63% | RPMI-8226 leukemia 3.99%

O=C(O)c1ccc(NCc2cn(-c3ccc(C(F)(F)F)cc3)nc2-c2ccc(C(=O)O)cc2)cc1
inactive: SR leukemia 97.3% | RPMI-8226 leukemia 112% | OVCAR-8 ovarian 103% | OVCAR-5 ovarian 103% | OVCAR-4 ovarian 111% | SK-OV-3 ovarian 113% | IGROV1 ovarian 106% | OVCAR-3 ovarian 115% | HS 578T breast 107% | NCI/ADR-RES ovarian 104% | T-47D breast 100% | BT-549 breast 108% | MDA-MB-435 melanoma 102% | SW-620 colon 110% | MCF7 breast 96% | HCT-116 colon 109% | HCC-2998 colon 107% | KM12 colon 104%

COc1cccc(C(=O)NNc2nc(Cl)nc(N3CCN(C(c4ccccc4)c4ccccc4)CC3)n2)c1
active: SR leukemia -23.8% | IGROV1 ovarian 2.85%
inactive: RPMI-8226 leukemia 88% | OVCAR-8 ovarian 71.1% | OVCAR-5 ovarian 97.3% | OVCAR-4 ovarian 72.2% | SK-OV-3 ovarian 96% | OVCAR-3 ovarian 10.5% | HS 578T breast 91.6% | NCI/ADR-RES ovarian 88% | T-47D breast 83.3% | BT-549 breast 81.6% | MDA-MB-435 melanoma 97.2% | SW-620 colon 33.9% | MCF7 breast 88% | HCT-116 colon 39.2% | HCC-2998 colon 64% | KM12 colon 90.2%

Nc1ccccc1NC(=O)c1ccc(-n2nc(-c3ccccc3)c3ccccc32)cc1
inactive: SR leukemia 48.6% | OVCAR-8 ovarian 62.6% | OVCAR-5 ovarian 87.1% | OVCAR-4 ovarian 77% | SK-OV-3 ovarian 107% | IGROV1 ovarian 68.5% | OVCAR-3 ovarian 72.6% | HS 578T breast 83.5% | NCI/ADR-RES ovarian 54% | T-47D breast 76.9% | MDA-MB-435 melanoma 92.2% | SW-620 colon 84.8% | MCF7 breast 57.1% | HCT-116 colon 58.1% | HCC-2998 colon 104% | KM12 colon 91.4%
active: RPMI-8226 leukemia -8.09% | BT-549 breast -92.3%

O=C(C1CCC1)N1N=C(c2ccc(-n3ccc(C(F)(F)F)n3)cc2)CC1c1ccc[nH]1 (stereo unspecified)
inactive: SR leukemia 81.9% | RPMI-8226 leukemia 63.2% | OVCAR-8 ovarian 95.4% | OVCAR-5 ovarian 94.8% | OVCAR-4 ovarian 112% | SK-OV-3 ovarian 133% | IGROV1 ovarian 99.6% | OVCAR-3 ovarian 107% | HS 578T breast 101% | NCI/ADR-RES ovarian 95.5% | T-47D breast 78% | BT-549 breast 119% | MDA-MB-435 melanoma 99.7% | SW-620 colon 103% | MCF7 breast 91.9% | HCT-116 colon 94.4% | HCC-2998 colon 113% | KM12 colon 89.7%

COc1cccc(-c2ccc3c(c2)NC(=O)/C3=C\c2ccc[nH]2)c1
inactive: RPMI-8226 leukemia 17.5% | OVCAR-8 ovarian 74.2% | OVCAR-5 ovarian 53.2% | OVCAR-4 ovarian 54.7% | SK-OV-3 ovarian 58.9% | IGROV1 ovarian 29.7% | OVCAR-3 ovarian 12.7% | HS 578T breast 56.4% | NCI/ADR-RES ovarian 40.4% | T-47D breast 13.6% | BT-549 breast 36.6% | SW-620 colon 25.1% | MCF7 breast 11.3% | HCT-116 colon 23.5% | HCC-2998 colon 25.4%
active: SR leukemia 8.43% | MDA-MB-435 melanoma 8.7% | KM12 colon 9.35%

O=S(=O)(NCCNc1nccc(-c2c(-c3cccc(O)c3)nc3occn23)n1)c1ccc(C(F)(F)F)cc1
inactive: SR leukemia 110% | RPMI-8226 leukemia 105% | OVCAR-8 ovarian 102% | OVCAR-5 ovarian 138% | OVCAR-4 ovarian 118% | SK-OV-3 ovarian 95.8% | IGROV1 ovarian 73.8% | OVCAR-3 ovarian 113% | HS 578T breast 100% | NCI/ADR-RES ovarian 105% | T-47D breast 79.2% | BT-549 breast 107% | MDA-MB-435 melanoma 45% | SW-620 colon 126% | MCF7 breast 67.2% | HCT-116 colon 90.1% | HCC-2998 colon 132% | KM12 colon 94.4%

C[C@H](c1nc2ccc(N)cc2[nH]1)[C@H]1CC[C@H]2[C@@H]3CCC4=CC(=O)CC[C@]4(C)[C@H]3CC[C@]12C
inactive: SR leukemia 44.4% | RPMI-8226 leukemia 64.5% | OVCAR-8 ovarian 91.4% | OVCAR-5 ovarian 102% | OVCAR-4 ovarian 88.1% | SK-OV-3 ovarian 91.2% | IGROV1 ovarian 85.1% | OVCAR-3 ovarian 91.5% | HS 578T breast 87.3% | NCI/ADR-RES ovarian 89% | T-47D breast 77.8% | BT-549 breast 70% | MDA-MB-435 melanoma 95.7% | SW-620 colon 102% | MCF7 breast 67.9% | HCT-116 colon 74.6% | HCC-2998 colon 93.5% | KM12 colon 91.8%

CC1=C(C(=O)/C=C/c2c[nH]c3ccccc23)C(c2ccccc2)NC(=S)N1 (stereo unspecified)
inactive: SR leukemia 88.8% | RPMI-8226 leukemia 101% | OVCAR-8 ovarian 101% | OVCAR-5 ovarian 96.7% | OVCAR-4 ovarian 101% | SK-OV-3 ovarian 95.4% | IGROV1 ovarian 76.8% | OVCAR-3 ovarian 98.5% | HS 578T breast 95.9% | NCI/ADR-RES ovarian 97.1% | T-47D breast 98.6% | BT-549 breast 107% | MDA-MB-435 melanoma 97.4% | SW-620 colon 91.7% | MCF7 breast 95.4% | HCT-116 colon 93.3% | HCC-2998 colon 108% | KM12 colon 106%

CCOC(=O)CSc1nc2ccccc2c(=O)n1Cc1ccc(S(N)(=O)=O)cc1
inactive: SR leukemia 99.6% | RPMI-8226 leukemia 98.2% | OVCAR-8 ovarian 101% | OVCAR-5 ovarian 97.5% | OVCAR-4 ovarian 116% | SK-OV-3 ovarian 107% | IGROV1 ovarian 105% | OVCAR-3 ovarian 112% | HS 578T breast 97.9% | NCI/ADR-RES ovarian 104% | T-47D breast 102% | BT-549 breast 105% | MDA-MB-435 melanoma 102% | SW-620 colon 98.6% | MCF7 breast 96.7% | HCT-116 colon 102% | HCC-2998 colon 109% | KM12 colon 104%

Cc1cccc(-c2cn3ccnc3c(-c3ccc4ncn(Cc5ccccc5)c4c3)n2)c1
inactive: SR leukemia 89% | RPMI-8226 leukemia 62.5% | OVCAR-8 ovarian 88.5% | OVCAR-5 ovarian 93.4% | OVCAR-4 ovarian 80.7% | SK-OV-3 ovarian 102% | IGROV1 ovarian 90.5% | OVCAR-3 ovarian 86% | HS 578T breast 91.5% | NCI/ADR-RES ovarian 87.9% | T-47D breast 13.9% | BT-549 breast 101% | MDA-MB-435 melanoma 99.1% | SW-620 colon 100% | MCF7 breast 77.8% | HCT-116 colon 63.3% | HCC-2998 colon 111% | KM12 colon 78%

CCN1C(=O)/C(=C/C(=O)OC)S/C1=N\NC(=O)c1cc2ccc1/C=C\c1ccc(cc1)/C=C\2
active: SR leukemia -13.4% | RPMI-8226 leukemia -14.3% | SW-620 colon 8.79%
inactive: OVCAR-8 ovarian 92.6% | OVCAR-5 ovarian 100% | OVCAR-4 ovarian 89.6% | SK-OV-3 ovarian 125% | IGROV1 ovarian 88.4% | OVCAR-3 ovarian 92.9% | HS 578T breast 99% | NCI/ADR-RES ovarian 86.5% | T-47D breast 94.2% | BT-549 breast 92.3% | MDA-MB-435 melanoma 99.3% | MCF7 breast 43.7% | HCT-116 colon 49.5% | HCC-2998 colon 105% | KM12 colon 85%

C/C(=N\NC(=O)CSc1nc2ccccc2c(=O)n1CCc1ccc(S(N)(=O)=O)cc1)c1ccccn1
inactive: SR leukemia 22.8% | RPMI-8226 leukemia 30.9% | OVCAR-8 ovarian 22.8% | OVCAR-5 ovarian 39.8% | OVCAR-4 ovarian 19.5% | SK-OV-3 ovarian 20.8% | IGROV1 ovarian 45.5% | OVCAR-3 ovarian 12.5% | HS 578T breast 73.7% | NCI/ADR-RES ovarian 74.4% | T-47D breast 28.4% | BT-549 breast 59.4% | MDA-MB-435 melanoma 33.4% | SW-620 colon 32.1% | MCF7 breast 34.5% | HCT-116 colon 24.5% | HCC-2998 colon 39.3% | KM12 colon 21.3%

C/C=C(\C)C(=O)NC1=CC[C@@]2(C)C(=CCC3C2CC[C@@]2(C)C3CC[C@@H]2C(C)N(C)C)C1=O (stereo partly specified)
active: RPMI-8226 leukemia 3.85% | OVCAR-4 ovarian 1.84% | MDA-MB-435 melanoma -2.62% | SW-620 colon -11%
inactive: SR leukemia 27.7% | OVCAR-8 ovarian 65.9% | OVCAR-5 ovarian 85.8% | SK-OV-3 ovarian 114% | IGROV1 ovarian 40.4% | OVCAR-3 ovarian 29.3% | HS 578T breast 56.8% | NCI/ADR-RES ovarian 55.7% | T-47D breast 46.7% | BT-549 breast 37.6% | MCF7 breast 10.3% | HCT-116 colon 10.4% | HCC-2998 colon 31.3% | KM12 colon 19.6%

COc1ccc(C(=O)CSc2nc(-c3cc(OC)ccc3OC)cc(-c3ccc(Cl)cc3)c2C#N)cc1
inactive: SR leukemia 65.3% | RPMI-8226 leukemia 78.5% | OVCAR-8 ovarian 61.2% | OVCAR-5 ovarian 81.2% | OVCAR-4 ovarian 24.8% | SK-OV-3 ovarian 33.3% | IGROV1 ovarian 62.4% | OVCAR-3 ovarian 98.1% | HS 578T breast 57.8% | NCI/ADR-RES ovarian 77.5% | T-47D breast 32.3% | BT-549 breast 10.8% | MDA-MB-435 melanoma 26% | SW-620 colon 50.7% | MCF7 breast 46.5% | HCT-116 colon 30.2% | HCC-2998 colon 78.3% | KM12 colon 48.3%

C[C@@H](Nc1ncnc2ccc(-c3cnc(N)nc3)cc12)c1ccc(F)cc1
inactive: SR leukemia 85.3% | RPMI-8226 leukemia 83.6% | OVCAR-8 ovarian 78.1% | OVCAR-5 ovarian 44.6% | OVCAR-4 ovarian 74.3% | SK-OV-3 ovarian 103% | IGROV1 ovarian 28.7% | OVCAR-3 ovarian 69.2% | HS 578T breast 69.2% | NCI/ADR-RES ovarian 86% | T-47D breast 67.8% | BT-549 breast 69.3% | MDA-MB-435 melanoma 95.3% | SW-620 colon 95.8% | MCF7 breast 82.5% | HCT-116 colon 85.3% | HCC-2998 colon 87.1% | KM12 colon 98.7%
